The record followed here is PubChem BioAssay (Tox21).

Test [1] can be described thus: qHTS assay to identify small molecule agonists of H2AX (AID 1224845; active = well fitted activation curve with a large enough effect in the signal ratio in the repeat runs, not every such curve was filed as active; the % refers to the signal ratio; also: potency is read from the fitted curve at half-maximal effect). The method in brief:
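Wild-type CHO-K1 cells, plated overnight, exposed 3hr at 37C to 15 concentrations (0.76% DMSO final). Lysed, then HTRF anti-pH2AX (S139) cryptate and anti-H2AX-d2 antibodies, 24 hr room temperature; 665/620 nm emission read.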
(qHTS replaces the single test concentration by a dilution series.)

A short description of test [2]: qHTS assay to identify small molecule agonists of the hypoxia (HIF-1) signaling pathway (AID 1224846; active = well fitted activation curve with a large enough effect in the signal ratio in the repeat runs, not every such curve was filed as active; the % refers to the signal ratio). The method in brief:
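HRE-bla ME-180 beta-lactamase reporter cells in medium with 0.5% dialyzed FBS, pre-incubated 5 h then exposed to compounds 17 h at 37C, 5% CO2; reporter induction read with CCF4-AM FRET substrate.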

A short description of test [3]: qHTS assay to identify small molecule agonists of H2AX - cell viability counter screen (AID 1224847; calls by dose curve; also: top concentration of the series differs between compounds; nearly all actives have a fitted effect of over 30% in size). The procedure, abridged: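 After overnight plating of 1000 CHO-K1 cells per well, a 15-concentration compound series was applied for 3 hr at 37C. Luminescence from CellTiter-Glo, read following 30 min at room temperature, reflected cell viability.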
The nature of test [4]: qHTS assay to identify small molecule antagonists of the estrogen related receptor (ERR) signaling pathway from Tox21 library (AID 1224848). Also: nearly all actives have a fitted effect of over 50% in size. The procedure, abridged:
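ERR reporter cell line (from NTP) seeded 2,000 cells/well, rested 6 h at 37 C/5% CO2, then pin-dosed with compounds in DMSO. After 18 h at 37 C, ONE-Glo added; luminescence read after 30 min at room temperature.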

Test [5] in a line: qHTS assay to identify small molecule agonists of the estrogen related receptor (ERR) signaling pathway from Tox21 library (AID 1224849; calls by dose curve; also: nearly all actives have a fitted effect of over 15% in size). The procedure, abridged: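 ERR reporter cells (NTP line) pre-incubated 6 hours at 37 C, then exposed to compounds for 18 hours at 37 C. ONE-Glo luciferase luminescence was read after 30 minutes at room temperature.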
Test [6] in a line: qHTS RealTime-Glo MT Cell Viability Assay in HEK293 cells - 32 hour (AID 1224868). Also: top concentration of the series differs between compounds; nearly all actives have a fitted effect of over 50% in size. The procedure, abridged: (§1)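 Cells + reagent dispensed (600 cells/well, HEK293) → 5 h at 37 C/5% CO2 → 23 nL compound in DMSO pinned → 40 h at 37 C → luminescence read at 0, 8, 16, 24, 32, 40 h.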
Test [7] in a line: A CellTox Green Cytotoxicity Assay to monitor cytotoxicity in HEK293 cells - 0 hour (AID 1224869). Also: nearly all actives have a fitted effect of over 50% in size. The method in brief:
(§2)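 HEK293 cells, 600/well, were preincubated 5 hours and then exposed to compounds at 37 C for up to 40 hours. A cell-impermeant cyanine dye staining dead-cell DNA was read by fluorescence at 0, 8, 16, 24, 32 and 40 h time points.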

A short description of test [8]: qHTS RealTime-Glo MT Cell Viability Assay in HepG2 cells - 40 hour (AID 1224870). Also: nearly all actives have a fitted effect of over 50% in size. The procedure, abridged: (§3)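 HepG2 cells (600/well) mixed with RealTime-Glo MT reagent, settled 5 h at 37 C/5% CO2 before compound addition. Nonlytic NanoLuc luminescence from viable-cell prosubstrate reduction read repeatedly during 40 h treatment at 37 C.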
A short description of test [9]: A CellTox Green Cytotoxicity Assay to monitor cytotoxicity in HEK293 cells - 40 hour (AID 1224871). Also: nearly all actives have a fitted effect of over 45% in size. Also: potency is read from the fitted curve at half-maximal effect. The method in brief:
as §2

Test [10] can be described thus: qHTS RealTime-Glo MT Cell Viability Assay in HEK293 cells - 16 hour (AID 1224872). The procedure, abridged:
as §1

Test [11] in a line: qHTS RealTime-Glo MT Cell Viability Assay in HepG2 cells - 8 hour (AID 1224873). Also: nearly all actives have a fitted effect of over 55% in size. The method in brief: as §3
Test [12] is described as follows: qHTS RealTime-Glo MT Cell Viability Assay in HEK293 cells - 40 hour (AID 1224874). Also: nearly all actives have a fitted effect of over 50% in size. To be noted: RealTime-Glo luminescence; max response: active compounds read low. The method in brief:
(§4)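 600 cells/well were plated with the nonlytic NanoLuc/prosubstrate reagent, pre-incubated 5 h, then given 23 nL of compound in DMSO. Incubation at 37 C for 40 h, with luminescence from viable-cell-reduced substrate read repeatedly from 0 h.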

Test [13] can be described thus: A CellTox Green Cytotoxicity Assay to monitor cytotoxicity in HEK293 cells - 24 hour (AID 1224875). Also: series mostly up to about 77 µM; nearly all actives have a fitted effect of over 45% in size. The method in brief:
as §2

Test [14] can be described thus: A CellTox Green Cytotoxicity Assay to monitor cytotoxicity in HepG2 cells - 16 hour (AID 1224876). Also: nearly all actives have a fitted effect of over 45% in size. The method in brief:
(§5)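 HepG2 cells, 600/well, preincubated 5 h with CellTox Green dye, then exposed to Tox21 compounds in DMSO at 37 C for up to 40 h. Dead-cell DNA fluorescence read at the indicated time point.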

A short description of test [15]: qHTS RealTime-Glo MT Cell Viability Assay in HepG2 cells - 32 hour (AID 1224877). Also: nearly all actives have a fitted effect of over 55% in size. The procedure, abridged: (§6)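 Real-time, nonlytic viability: 600 HepG2 cells/well mixed with NanoLuc enzyme plus prosubstrate; 5 h settle, compound (DMSO) added by pintool; luminescence monitored over 40 h at 37 C.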
Test [16] in a line: A CellTox Green Cytotoxicity Assay to monitor cytotoxicity in HepG2 cells - 24 hour (AID 1224878). Also: nearly all actives have a fitted effect of over 45% in size. The method in brief: as §5
Test [17] in a line: A CellTox Green Cytotoxicity Assay to monitor cytotoxicity in HepG2 cells - 40 hour (AID 1224879). Also: nearly all actives have a fitted effect of over 40% in size. The procedure, abridged: as §5
Test [18] is described as follows: qHTS RealTime-Glo MT Cell Viability Assay in HEK293 cells - 0 hour (AID 1224880). The method in brief: as §4
Test [19] in a line: A CellTox Green Cytotoxicity Assay to monitor cytotoxicity in HEK293 cells - 32 hour (AID 1224881). Also: nearly all actives have a fitted effect of over 40% in size. The method in brief: as §2
The nature of test [20]: qHTS RealTime-Glo MT Cell Viability Assay in HepG2 cells - 24 hour (AID 1224867). Also: nearly all actives have a fitted effect of over 50% in size. The method in brief: as §6

A number with no mark means an inactive call. Inconclusive results are not listed. The source made the active and inactive calls. Unless noted, calls follow the shape of the dose curve; as a rule, active = well fitted curve in the direction sought with a large enough effect in the repeat runs; inconclusive = weak or mixed curves; inactive = no such curve, though single readings can be large; an effect the other way counts as inactive or inconclusive.
% is scaled to controls: 0 for no effect and ±100 for the full control effect.

With `CCOCC(C)O` (stereo not given), the Potency result in test [1], in [4], in [6], in [8], in test [9] and in test [10] was “inactive” each time. Besides, the Potency entry in test [15], in [17] and in test [18] was “inactive” each time. Also, the result in test [2], in test [3], in test [5], in test [7], in [11] and in [13] was inactive. Also, the call in [14], in test [16] and in test [19] was inactive. Moreover, the max response in test [12] is -1.56%.
In the case of `CN(C)CCCCCCN(C)C`, the Potency entry in test [1], in test [4], in test [6], in [8], in test [9] and in test [10] was “inactive” in each case. Besides, the Potency entry in [15], in test [17] and in test [18] was “inactive” in each case. In addition, the result in test [2], in test [3], in [5], in [20], in test [7] and in test [11] was inactive. The call in test [13], in [14], in test [16] and in [19] was inactive. For the same molecule, the max response in test [12] is -6%.
In the case of `C[N+](C)(CCOc1ccccc1)Cc1cccs1`, the Potency entry in test [1], in test [4], in test [6], in test [9], in test [10] and in test [18] was “inactive” throughout. In addition, the molecule was called inactive in test [2], in [3], in [20], in [7], in [11] and in test [13]. In addition, in test [19], the outcome was inactive. The max response in test [12] was 6.59%.
Turning to `CCOC(=O)COc1cc(-n2ncc(C(F)(F)F)c(C)c2=O)c(F)cc1Cl`, the Potency result in [1], in test [6], in test [8], in [9], in test [10] and in test [15] was “inactive” in each case. In addition, the Potency result in test [17] and in test [18] was “inactive” in each case. The molecule was classed as inactive in test [2], in test [3], in [20], in test [7], in test [11] and in [13]. The molecule was called inactive in test [14], in [16] and in [19]. Further, the max response in test [12] is -4.34%.
Turning to `CC[C@H]1OC(=O)[C@H](C)[C@@H](O[C@H]2C[C@@](C)(OC)[C@@H](O)[C@H](C)O2)[C@H](C)[C@@H](O[C@@H]2O[C@H](C)C[C@H](N(C)C)[C@H]2O)[C@](C)(OC)C[C@@H](C)C(=O)[C@H](C)[C@@H](O)[C@]1(C)O`, the Potency result in [1], in test [4], in test [6], in test [8], in test [9] and in [10] was “inactive” in each case. Also, the Potency result in test [15] and in test [17] was “inactive” throughout. Further, the call in test [2], in test [3], in test [5], in [20], in test [7] and in [11] was inactive. For the same molecule, the molecule was classed as inactive in test [13], in [14], in [16] and in test [19]. Also, the max response in test [12] is -20.3%.
For `C[C@H]1C[C@H]2[C@@H]3CCC4=CC(=O)C=C[C@]4(C)[C@H]3C(=O)C[C@]2(C)[C@@]1(O)C(=O)CO`, the Potency entry in test [1], in [4], in [6], in test [8], in test [9] and in test [10] was “inactive” throughout. The Potency result in test [15], in test [17] and in test [18] was “inactive” throughout. For the same molecule, the result in test [2], in [3], in test [5], in test [20], in [7] and in test [11] was inactive. Also, the outcome in test [13], in test [14], in [16] and in [19] was inactive. In test [12], the max response is 0.535%.
Regarding `c1ccc(CCc2ccccc2)cc1`, the Potency result in test [1], in [4], in [6], in [8], in test [10] and in test [15] was “inactive” throughout. Also, the outcome in test [2], in [3], in [5], in [7] and in test [11] was inactive. Moreover, in test [9], the Potency is 38.9 µM (active). In test [12], the max response was -4.4%.
Regarding `Clc1cc(Cl)c(Cl)nc1Cl`, the Potency result in test [1], in test [4], in test [6], in test [8], in test [9] and in [10] was “inactive” throughout. For the same molecule, the Potency entry in test [15], in [17] and in test [18] was “inactive” each time. Moreover, the call in [2], in test [3], in test [5], in [20], in test [7] and in test [11] was inactive. Moreover, the molecule was classed as inactive in test [13], in [14], in test [16] and in test [19]. The max response in test [12] was -11.7%.
Consider `O=S(=O)(O)c1cccc(S(=O)(=O)O)c1`, for which the Potency entry in test [1], in test [4], in test [6], in test [9], in test [10] and in test [15] was “inactive” in each case. Besides, the Potency result in test [17] and in [18] was “inactive” throughout. In addition, the result in test [2], in test [3], in test [5], in [7], in test [11] and in [13] was inactive. The molecule was classed as inactive in [14], in test [16] and in [19]. The max response in [12] was 15.6%.
Take `Cc1nc(C2CCCCC2)c(-c2ccc(S(N)(=O)=O)c(F)c2)o1`: the Potency result in [1], in test [4], in [8], in test [9], in test [15] and in [17] was “inactive” throughout. The Potency result in test [18] is “inactive”. Moreover, the call in test [2], in test [3], in test [5], in test [20], in test [7] and in test [13] was inactive. Also, the molecule was classed as inactive in test [14], in test [16] and in test [19].
On to `Nc1ccn([C@@H]2O[C@H](CO)[C@@H](O)[C@@H]2O)c(=O)n1`, for which, in test [1], the Potency is 20.1 µM (active). Besides, the call in [2], in [3], in [5], in test [20], in [7] and in [11] was inactive. The outcome in test [13], in [14] and in [19] was inactive. In addition, the Potency entry in test [4], in [6], in test [8], in test [9], in test [10] and in test [15] was “inactive” each time. Also, the Potency entry in test [18] is “inactive”. Further, the max response in [12] is 6.05%.
Take `C=CCCCCCCCCC(=O)OCC`: the Potency result in test [1], in [4], in test [6], in [8], in [10] and in test [15] was “inactive” throughout. The outcome in test [2], in test [3], in test [5], in test [7], in test [11] and in test [13] was inactive. Also, the molecule was called inactive in test [14] and in test [19]. Also, in test [12], the max response is 3.1%.
Take `Cc1cc(C)c(N=Nc2c(O)c(S(=O)(=O)O)cc3cc(S(=O)(=O)O)ccc23)cc1C`: the activation (H2AX phosphorylation) in test [1] was 1.25% [at 14 µM]. For the same molecule, the activation in test [2] was -0.827% [at 7.01 µM]. Besides, the activity change, negative = cytotoxicity is -10.4% [at 14 µM] in test [3] and -1.15% [at 6.97 µM] in test [20]. Also, in [4], the activity, negative = inhibition was -9.99% [at 8.39 µM]. Also, in test [5], the activity change, positive = activation was -5.16% [at 8.39 µM]. Moreover, in [7], the cytotoxicity is 0.859% [at 6.97 µM]. Moreover, the activity change, negative = cytotoxic in test [8] was -8.96% [at 6.97 µM]; in test [15] it was -2.9% [at 6.97 µM]. Also, the cytotoxicity increase was 18.5% [at 6.97 µM] in [9], 0.0418% [at 6.97 µM] in [14], -2.22% [at 6.97 µM] in [17] and 10.2% [at 6.97 µM] in [19]. Further, the viability change, negative = cytotoxic in [11] was 5.41% [at 6.97 µM]. Besides, the activity change in test [13] is 16.7% [at 6.97 µM].
